In PubChem BioAssay AID2551 (National Center for Advancing Translational Sciences (NCATS), 2010):
Among all 310,000 compounds or so, about 17,000 (5.5%) were called active. Inconclusive results (about 11%) are left out. The sample holds actives, similar compounds and a random draw of the others, so the mix is not that of the screen. The call rests on the fitted dose curve; in most records, active means well fitted inhibition curve with a large enough effect; inconclusive means small, poorly fitted or top-dose-only effect, or effect the other way; inactive means no such curve, though single readings can be large or run the other way.

Target: Nuclear receptor ROR-gamma (Mus musculus) (UniProt P51450)
Assay: qHTS for inhibitors of ROR gamma transcriptional activity; further: nearly all actives have a fitted effect of over 60% in size
Conditions: Drosophila S2 Gal4-RORgamma UAS-luciferase reporter, 20 h; series mostly up to 53.6 µM
In short: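 Drosophila S2 cells stably expressing Gal4-DBD/mouse RORγ fusion under metallothionein promoter plus UAS-luciferase; compound 1 h, then 700 uM CuSO4 induction for 20 h at ambient temperature; inhibition read as reduced luminescence.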
On the % scale 0 is the no-effect control and ±100 the full control effect; potency means the concentration at half of the fitted maximal effect.

Sequence of Nuclear receptor ROR-gamma (Mus musculus) (P51450 whole entry, looked up): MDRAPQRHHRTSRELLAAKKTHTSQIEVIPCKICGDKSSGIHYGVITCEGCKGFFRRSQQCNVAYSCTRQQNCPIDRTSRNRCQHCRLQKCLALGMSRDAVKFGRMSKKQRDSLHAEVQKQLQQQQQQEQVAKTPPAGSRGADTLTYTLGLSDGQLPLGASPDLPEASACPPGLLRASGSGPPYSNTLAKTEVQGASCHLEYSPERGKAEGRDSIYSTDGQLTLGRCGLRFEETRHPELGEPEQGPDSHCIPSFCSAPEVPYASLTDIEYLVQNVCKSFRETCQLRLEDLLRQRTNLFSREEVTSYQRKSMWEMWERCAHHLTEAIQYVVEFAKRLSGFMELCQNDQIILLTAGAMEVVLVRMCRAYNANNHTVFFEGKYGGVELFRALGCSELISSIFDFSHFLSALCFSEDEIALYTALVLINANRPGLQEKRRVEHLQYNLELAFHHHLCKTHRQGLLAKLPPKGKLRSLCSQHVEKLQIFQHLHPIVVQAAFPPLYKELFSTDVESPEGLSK

Potency, inactive:
Cc1cccc(NC(=O)C(C)SCc2ccccc2)c1 (stereo not drawn), COc1ccc(N(CC(=O)NCC2CCCO2)C(=O)CCC(=O)Nc2nccs2)c(OC)c1 (stereo not drawn), COc1ccccc1-c1nc(N2CCN(C)CC2)c2ccccc2n1, O=C(Nc1nc2ccc([N+](=O)[O-])cc2s1)c1ccncc1, COCCn1c(=S)[nH]c2cc(C(=O)NCCc3ccc(OC)c(OC)c3)ccc2c1=O, O=C(Nc1ccc([N+](=O)[O-])cc1)OCCc1ccccn1, COc1ccc(-c2c3c(=O)n(C)c(=O)n(C)c3cn2-c2cccc(OC)c2)cc1, COc1ccc(C(=O)Nc2ccc(N3CCC(C)CC3)cc2)cc1Br, COCC1CCN(C(=O)C2CCC(=O)N(CC3CCCCC3)C2)CC1 (stereo not drawn), COc1ccnc2c1c(=O)n(Cc1cccc(F)c1)c(=O)n2C, Cc1cc(NC(=O)c2cccc(N3C(=O)CCC3=O)c2)no1, CCSc1nc2sc3c(c2c(=O)[nH]1)CC(C)(C)OC3, COC(=O)CSc1nc2ccccc2c(=O)n1Cc1ccccc1, COc1ccc(CCN(C)C(=O)C23CC4CC(CC(Cl)(C4)C2)C3)cc1OC, Cc1ccc(NS(=O)(=O)c2ccc(-c3ccc(=O)[nH]n3)o2)c(C)c1, O=C(Nc1ccc(CN2CCOCC2)cc1)c1cc(Cl)ccc1Cl, O=C(CCN1CCN(C/C=C/c2ccccc2)CC1)Nc1ccccc1Cl, OCCN1CCN(C(=S)c2ccc(-c3ccccc3)cc2)CC1, Cc1cc(C)c(NC(=O)CN2CCCCCC2)c(C)c1, CN1CCN(C(=O)CCc2nc(-c3ccc(Cl)cc3)no2)CC1

Potency, active:
Cc1coc2c(O)cc3c(c12)OC1(N2CCCCC2)C(=O)NCCCC31 (stereo not drawn) 12.6 µM, C=C1C(=O)C23C(O)C1CCC2[C@]12COC3(O)C(O)C1C(C)(C)CC[C@H]2O (stereo partly drawn) 0.708 µM, COCCN(C(=S)Nc1cccc(Cl)c1C)C(C)c1ccco1 (stereo not drawn) 7.94 µM, CC(C)n1c(=S)[nH]c2cc(C(F)(F)F)ccc21 0.891 µM, CC1CCN(C(=S)NC(=O)c2ccccc2Br)CC1 0.562 µM, CN(C)CCn1c(=S)[nH]c2ccc(Cl)cc2c1=O 10 µM

Activity change, negative = inhibition, inactive:
CCOc1cc(NC(=O)c2ccccc2C(=O)O)c(OCC)cc1NC(=O)c1ccccc1F 19.6% [at 1.91 µM], COc1ccc(C(=O)CCc2ccccc2O)c(OC)c1 3.95% [at 1.91 µM]
